Compounds without any hit were thinned out: in the full panel of roughly 79,000, 15% have a hit. Cut-off read from the data, not from the text of the source: active = growth inhibition above about 70%; inactive = the rest.
How the values were obtained:
[1] = NCI Yeast Anticancer Drug Screen. Data for the rad50 strain (AID 155);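 note: 0% = growth of vehicle-only cultures of the same strain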; conditions: S. cerevisiae rad50 strain growth inhibition; at 50.0 µM; active compounds read high
How it was run: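 Vehicle-treated cultures provide the reference for the growth inhibition reported for compound-exposed, repair-deficient yeast.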

[2] = NCI Yeast Anticancer Drug Screen. Data for the mec2-1 strain (AID 157); conditions: S. cerevisiae mec2-1 strain, at 50.0 µM, active compounds read high
How it was run: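 Mutant yeast (mec2-1) grown with compound; growth inhibition relative to vehicle control reported.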

[3] = NCI Yeast Anticancer Drug Screen. Data for the sgs1 mgt1 strain (AID 161);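 note: 0% = growth of cultures given vehicle only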; conditions: S. cerevisiae sgs1 mgt1 strain, at 50.0 µM, active compounds read high
How it was run: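 This yeast growth screen uses a strain with defined DNA-repair lesions; compound-treated growth is compared with vehicle-treated growth.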

[4] = NCI Yeast Anticancer Drug Screen. Data for the cln2 rad14 strain (AID 165);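 note: 0% = growth equal to vehicle treated cultures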; conditions: S. cerevisiae cln2 rad14 strain, at 50.0 µM, active compounds read high
How it was run: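 Readout is yeast growth inhibition versus vehicle-treated controls, using a strain with cln2 and rad14 alterations exposed to compound.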

[5] = NCI Yeast Anticancer Drug Screen. Data for the bub3 strain (AID 167); conditions: S. cerevisiae bub3 mutant strain, at 50.0 µM, active compounds read high
How it was run: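 Mutant yeast screening strain plus compound; vehicle-treated cultures serve as the 0% inhibition reference.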

[6] = NCI Yeast Anticancer Drug Screen. Data for the mlh1 rad18 strain (AID 175); conditions: S. cerevisiae mlh1 rad18 strain growth inhibition; at 50.0 µM; active compounds read high
How it was run: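 Genetically defined yeast (DNA repair-deficient) exposed to compounds; growth inhibition determined relative to vehicle.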

Measured: growth inhibition

CC(=O)OC(C)c1cccc(C#N)c1 (stereo not drawn)
inactive: [1] 7.15% | [2] -25.4% | [3] 6.2% | [4] -8.9% | [5] -2.95%

N#Cc1ccc(OC(=O)Nc2c(Cl)cc(Cl)cc2Cl)cc1
inactive: [1] -10.2% | [2] -14.7% | [3] 15.4% | [4] 23.2% | [5] 30.4%

COc1cc(N)c2ncccc2c1Cl
inactive: [1] 17.6% | [2] 3.55% | [3] 24.4% | [4] -0.05% | [5] -7.3% | [6] 30.4%

CC1(C)CCC(C)(C)NC(=S)N1
inactive: [1] 13.3% | [2] -8.35% | [3] 21.2% | [4] 1.9%

NNc1ncnc2c1ncn2C1OC(CO)C(O)C1O (stereo not drawn)
inactive: [1] -9.85% | [2] -12.8% | [3] 0.15% | [4] -21.9% | [5] 1.45%

O=C(NCc1ccccc1)c1cccc([N+](=O)[O-])c1
inactive: [1] 5.05% | [2] 18.1% | [3] 19.9% | [4] -47% | [5] 22.9%

C=CC(C)C(C)(C)O (stereo not drawn)
inactive: [1] -3.2% | [2] -43.5% | [3] -1% | [4] 4.25% | [5] -13.5%

CC(=O)N(C)N=Nc1ccc(C)cc1
inactive: [1] 3.7% | [2] -23.6% | [3] -13.6% | [4] 4% | [5] 0.1% | [6] -4.05%

C1C[S+]2CC[S+]1CC2
inactive: [1] 3.5% | [2] 28.9% | [3] 24.3% | [4] -5.95% | [5] 19.2% | [6] 28.2%

C=CCNC(=S)N/C=C(/C(=O)c1ccccc1)c1ccccc1
inactive: [1] -53.6% | [2] -23.8% | [3] -45.2% | [4] -31.5% | [5] -20.4%

CC(c1ccccc1)N(C)C (stereo not drawn)
inactive: [1] 12.7% | [2] -1.8% | [3] 0.4% | [4] 7.6% | [5] 5.9%

O=C(CCl)Oc1ccc([N+](=O)[O-])cc1
inactive: [1] 20.8% | [2] 21.9% | [3] 23.8% | [4] 11.7%

Nc1cccc2cccc(O)c12
inactive: [1] 40.1% | [2] 18.7% | [3] -17.5% | [4] -10.8% | [5] 41.4% | [6] 43.5%

OCCNc1ccccc1
inactive: [1] 31.9% | [2] 11.4% | [3] 2.75% | [4] 11.1% | [5] 6.3%

O=C(NCc1ccco1)Nc1cccc2c(NC(=O)NCc3ccco3)cccc12
inactive: [1] 2.15% | [2] -13.5% | [3] 2.6% | [4] 25.8% | [5] 2.05%

COCC(N)=O
inactive: [1] 31.2% | [2] -17.9% | [3] 15.2% | [4] -5.1% | [5] 5.2%

Cc1cc(Cc2ccccc2)c(O)c(Cc2ccccc2)c1
inactive: [1] 50.1% | [2] 3.3% | [3] 32% | [4] 38% | [5] 12.3%

O=c1cc(Cl)nc2ccccn12
inactive: [1] 18.6% | [2] -1.1% | [3] -11% | [4] -52.3% | [5] -3.85%

C[n+]1c(/C=C\C=C\N2CCCCC2)sc2ccccc21
inactive: [1] 28.7% | [2] 14.6% | [3] 34.4% | [4] 2.45% | [5] 31.6%

Cc1ccc(C)c(CN(C)C)c1O
inactive: [1] -0.8% | [2] -1.45% | [3] 4.9% | [4] 25.1% | [5] -11.1% | [6] 22.9%

C1=NCCc2ccccc21
inactive: [1] 0.55% | [2] 3% | [3] -8.25% | [4] -19.9% | [5] 2.05%

NNC(=O)N/N=C1\C(=O)N(c2nccs2)C(=O)C(=O)C1c1nc2ccccc2s1 (stereo not drawn)
inactive: [1] -26.1% | [2] -21.8% | [3] -33% | [4] 10.8% | [5] -5.15%

COc1ccc(/C=N/NC(=O)COCC(=O)N/N=C/c2ccc(OC)cc2)cc1
inactive: [1] -34.6% | [2] -47.7% | [3] -15.4% | [4] 2.5% | [5] -33% | [6] -25.6%

CCOC(=O)C(CCC#N)(CCC#N)C(=O)OCC
inactive: [1] 39.5% | [2] 9.8% | [3] -2.2% | [4] -21.3% | [5] 12.6% | [6] 38.7%

N#CCCN1C(=O)CCC1C(=O)O (stereo not drawn)
inactive: [1] 7.75% | [2] -11.2% | [3] 10.1% | [4] -6.15% | [5] -3.1%

C=C1SC(=Nc2c(C)cccc2C)N(c2nc(Cl)nc(Cl)n2)C12CCCCC2
inactive: [1] 21% | [2] -8.75% | [3] 11.2% | [4] 19.1% | [5] 10.9% | [6] 14.1%

CCNc1ncnc2[nH]ncc12
inactive: [1] -8.2% | [2] -6.45% | [3] -5.6% | [4] -13.8% | [5] 3.9% | [6] -5.3%

CC(C)C(C)(C)C(=O)C(C)(C)C(C)(C)C
inactive: [1] -12.2% | [2] -2.65% | [3] -9.7% | [4] -35.5%

NC(CSSCC(N)C(=O)O)C(=O)O (stereo not drawn)
inactive: [1] -11.6% | [2] -20% | [3] 1.35% | [4] 4% | [5] -20.9%

Nc1ncnc(Nc2ccc(C(F)(F)F)cc2)n1
inactive: [1] 44% | [2] 8.35% | [3] 1.35% | [4] 13.2% | [5] 25.6% | [6] 17.9%

CCCC(=O)CC(=O)c1ccccc1
inactive: [1] 7.75% | [2] 10.4% | [3] -3.75% | [4] -13.6% | [5] 5.85%

C=CCS(C)(=O)=O
inactive: [1] -13.8% | [2] -18.6% | [3] -11.8% | [4] 5.7% | [5] -0.8%

CCOc1ccc(C(=O)O)cc1
inactive: [1] 34.8% | [2] -12.8% | [3] -1.65% | [4] 4.85% | [5] 8.2%

CC(C)(N)CO[C@H]1C[C@H]2CC[C@@]1(C)C2(C)C
inactive: [1] 11.8% | [2] -5.7% | [3] 2.4% | [4] -26.4% | [5] 10.2%

Nc1nc(Cl)cc(Cl)n1
inactive: [1] 6.65% | [2] 3.15% | [3] 0% | [4] 5.05% | [5] 2.85%

C=CCN1CCCC1=O
inactive: [1] 7.85% | [2] 10.6% | [3] 1.5% | [4] -18.6% | [5] -16.2%

Cc1cc(=O)n(Nc2ccccc2)c(O)c1C#N
inactive: [1] 3.45% | [2] -19% | [3] 0.3% | [4] 2.65% | [5] 5.6%

Nc1ccc2ccccc2c1-c1c(N)ccc2ccccc12
inactive: [1] 14.8% | [2] 2.45% | [3] -2.05% | [4] 1.1% | [5] 0.75% | [6] -2.65%

CCOC(OCC)C(=O)c1ccccc1
inactive: [1] -0.5% | [2] -19.9% | [3] -4.1% | [4] 9.2% | [5] 6.25% | [6] 25.1%

COc1cc(C(=O)N2CCN(c3ccccc3)CC2)c2ccccc2n1
inactive: [1] -3.8% | [2] 3.8% | [3] 10.7% | [4] 18.5% | [5] 9.2% | [6] 3.1%

CSc1nsc(N)n1
inactive: [1] -13.3% | [2] 2.5% | [3] -4.2% | [4] -26.9% | [5] 16.8% | [6] 20.7%

CCOC(=O)N[C@H]1CCc2cc(OC)c(OC)c(OC)c2-c2ccc(SC)c(=O)cc21
inactive: [1] 33.5% | [2] -16.5% | [3] 16.2% | [4] 5.1% | [5] 1.35% | [6] -1.55%

C#CC(O)c1ccccc1 (stereo not drawn)
inactive: [1] -2.4% | [2] -15.3% | [3] 13.1% | [4] -11.6% | [5] 0.9% | [6] -0.65%

N#C/C(=C\c1ccc(C#N)cc1)C(=O)c1ccccc1
inactive: [1] 10.5% | [2] 0.95% | [3] 16.4% | [4] 19% | [5] 9.95% | [6] 18.9%

Cc1nc(O)cc(=O)[nH]1
inactive: [1] 17.7% | [2] -6.9% | [3] -14.2% | [4] -6.95% | [5] -15.3% | [6] 10.1%

COc1ccc2c(ccc[n+]2C)c1
inactive: [1] 19.6% | [2] 30.9% | [3] 3.65% | [4] 19.2% | [5] -15.7% | [6] -25.4%

CCOC(=O)c1ccc(C(C)(C)C)cc1
inactive: [1] 20.4% | [2] -6.65% | [3] 2.5% | [4] -45.5% | [5] 0.4% | [6] 6.5%

Clc1ccc(C(SCc2ccccc2)SCc2ccccc2)cc1
inactive: [1] -41.4% | [2] -46.8% | [3] -15.6% | [4] -17.6% | [5] -10% | [6] -20.1%

Source: PubChem BioAssay (NCI)
